Source: the supplement of paper PMC13380429

Legend:
[1] = system: Vero E6 infected with SARS-CoV-2; test: morphology score (similarity to uninfected cells); higher = more like uninfected cells; details: 24 h
[2] = system: Vero E6 infected with SARS-CoV-2; test: SARS-CoV-2 infection rate relative to infected DMSO; higher = more infection, active = 60 or less; details: 24 h

Structure (SMILES)	morphology score [1]	SARS-CoV-2 infection rate [2]
CC[C@H]1OC(=O)[C@H](C)[C@@H](O[C@H]2C[C@@](C)(OC)[C@@H](O)[C@H](C)O2)[C@H](C)[C@@H](O[C@@H]2O[C@H](C)C[C@H](N(C)C)[C@H]2O)[C@](C)(O)C[C@@H](C)C(=O)[C@H](C)[C@@H](O)[C@]1(C)O [erythromycin] (10 µM)	-0.171	102% (inactive)
O=C(O)COc1nn(Cc2ccccc2)c2ccccc12 [bendazac] (10 µM)	-0.0178	102% (inactive)
C=C1c2cccc(O)c2C(=O)C2=C(O)[C@]3(O)C(=O)C(C(N)=O)=C(O)[C@@H](N(C)C)[C@@H]3[C@@H](O)[C@H]12 [methacycline] (0.833333 µM)	0.0945	103% (inactive)
CCCCC/C=C\C=C\CCCCCCCCC(=O)O [trans-10,cis-12-conjugated-linoleic-acid] (10 µM)	0.0778	104% (inactive)
c1ccc2c(c1)OC[C@H](CNCCCOc1ccc3c(c1)OCO3)O2 [osemozotan] (10 µM)	0.0986	106% (inactive)
Clc1cccc(Nc2nnc(-c3ccccc3)c3ccccc23)c1 (10 µM)	0.2	94% (inactive)
CC(C)OC(=O)CNC(=O)[C@H](CS)NC(=O)CC[C@H](N)C(=O)O [glutathione-monoisopropyl-ester] (10 µM)	0.0539	101% (inactive)
Nc1nc(CC(=O)Nc2ccc(CCNC[C@H](O)c3ccccc3)cc2)cs1 [mirabegron] (10 µM)	-0.0704	102% (inactive)
CC[C@@H](C)CNCC(=O)N1CCc2sccc2[C@@H]1COc1cccc(C)c1 (10 µM)	0.447	58.5% (active)
C=CC(C)(C)c1cc(/C=C/C(=O)c2ccc(O)cc2)c(OC)cc1O [licochalcone-A] (10 µM)	-0.0626	114% (inactive)
CC(=O)O[C@]1(C(C)=O)CC[C@H]2[C@@H]3C[C@H](C)C4=CC(=O)C=C[C@]4(C)[C@@]3(F)[C@@H](O)C[C@@]21C [fluorometholone-acetate] (10 µM)	0.0758	105% (inactive)
CC(=O)c1cc([N+](=O)[O-])c(Sc2ccc(F)cc2F)s1 (10 µM)	0.534	38.5% (active)
Nc1nc(NCCc2ccc(O)cc2)nc2nc(-c3ccco3)nn12 (10 µM)	-0.0969	111% (inactive)
CC[C@H](NC(=O)c1c(C)c(-c2ccccc2)nc2ccccc12)c1ccccc1 (10 µM)	0.0423	101% (inactive)
CC#CC(=O)N1CCC[C@H]1c1nc(-c2ccc(C(=O)Nc3ccccn3)cc2)c2c(N)nccn12 [acalabrutinib] (10 µM)	-0.00394	108% (inactive)
CCc1ccc(CCOc2ccc(CC3SC(=O)NC3=O)cc2)nc1 (configuration not stated) [pioglitazone] (10 µM)	0.077	110% (inactive)
CCOc1nc2cccc(C(=O)O)c2n1Cc1ccc(-c2ccccc2-c2nnn[nH]2)cc1 [candesartan] (10 µM)	0.175	105% (inactive)
CCN(CC)CC(=O)Nc1c(C)cccc1C [lidocaine] (10 µM)	0.0603	100% (inactive)
O=C(O)[C@H]1CCCN(CCC=C(c2ccccc2)c2ccccc2)C1 (racemic) (10 µM)	0.0757	88.5% (inactive)
O=c1cc[nH]c(=O)[nH]1 [uracil] (10 µM)	-0.002	108% (inactive)
Cc1ccc(Oc2ccccc2-c2csc(N=C3NCCCN3)n2)c(C)c1 [abafungin] (10 µM)	0.0754	100% (inactive)
CC[C@H]1CN2CCc3cc(OC)c(OC)cc3[C@@H]2C[C@@H]1C[C@H]1NCCc2cc(OC)c(OC)cc21 [emetine] (0.833333 µM)	-0.193	108% (inactive)
Cc1ncc(-c2csc(N=C(N)N)n2)[nH]1 [zaltidine] (10 µM)	0.0534	106% (inactive)
c1ccc(C(NCCNC(c2ccccc2)c2ccccc2)c2ccccc2)cc1 (10 µM)	0.14	101% (inactive)
O=C(NC(NC(=S)Nc1ccc(F)c([N+](=O)[O-])c1)C(Cl)(Cl)Cl)C(c1ccccc1)c1ccccc1 (configuration not stated) (0.833333 µM)	0.0472	104% (inactive)
Cc1ccccc1-c1cc(N2CCN(C)CC2)ncc1N(C)C(=O)C(C)(C)c1cc(C(F)(F)F)cc(C(F)(F)F)c1 [netupitant] (10 µM)	0.112	94% (inactive)
